# MITF act – increases MITF-driven TRPM1 promoter luciferase signal | actives 0.75% (n = 300,000) | SK-MEL-5 TRPM1-promoter luciferase, 24 h; % of positive control, neutral wells = 0 | activation, % at 12.5 µM | AID 588334;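 active means mean activation of at least 80% with every replicate also reaching 80%; inconclusive means mean reaches 80% but some replicate falls short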;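 further: 0% = neutral control wells and 100% = parthenolide positive control wells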
# miR-122 sensor – blocks miR-122 activity in Huh7 sensor cells; Huh7 miR-122 Renilla luciferase sensor, 48 h; neutral wells = 0, positive control = 100; activation (reporter increase), % at 12.5 µM; actives 0.3% (n = 340,000);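 active means mean replicate activation score at least 90 and every replicate individually at or above 90; inconclusive means only one of the two criteria met; inactive means neither criterion met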;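 further: higher luciferase means less miR-122 activity so hits act as miR-122 inhibitors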
# Wnt bcat act – activators of Wnt/beta-catenin signaling; Wnt/beta-catenin reporter cell assay, activator, plate reader; activation, % at 9.35 µM; actives 1.2% (n = 300,000); AID 743398; in the data active means activation above about 30%, passing the limit was not always enough; inconclusive means no clear call, values can overlap the other calls;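 further: 0% = neutral control wells and 100% = positive control wells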
# esBAF inh – inhibitors of esBAF chromatin remodeling in mouse ES cells; Bmi1-luciferase knock-in reporter, 24 h; 100% = twice the neutral-well signal; actives 2% (n = 350,000); reporter increase, % at 12.5 µM; in the data active means activation above about 40%; inconclusive means no clear call, values can overlap the other calls;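 further: 0% = median of the plate's neutral control wells and 100% = double that signal; a rise in the Bmi1 reporter signal indicates esBAF inhibition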
# HIV Env fusion – HIV envelope-mediated fusion inhibition | HeLa-JRFL Env/CEM21 cell fusion, luciferase | actives 1.1% (n = 360,000) | inhibition, % at 12.3 µM;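 active means mean replicate inhibition score of at least 50 and every replicate individually at or above 50; inconclusive means only one of the two criteria met; inactive means mean below 50 and not all replicates reaching 50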;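 further: 0% = plate neutral controls and 100% = maraviroc near 300 nM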
# An asterisk follows results filed as active; i = inactive; ? = inconclusive; / = no result shown; ! = repeats disagree; [ ] = another dose, or the depositor's remark. Shown are actives, neighbours in structure and some others; about 3.4% of the full set was active somewhere.
SMILES,MITF act,miR-122 sensor,Wnt bcat act,esBAF inh,HIV Env fusion
Cc1cc(NCCN2CCOCC2)c2ccc3ccccc3c2n1,20,/,57*,/,-64
CCCc1nnc(NC(=O)c2cccc(OC)c2)s1,86*,30,18,36,/
Cc1ccc(O)c(-c2cc(-c3cccc(F)c3)n[nH]2)c1,-6,-24,5,25,-44
Cc1ccc(Cc2c(-c3cccc(Cl)c3)nc3ccc(Br)cn23)cc1,/,-4,40*,?,-101
CN(C)c1ccc(/C=N/NC(=O)CCCO)cc1,4,-1,4,/,-8
COc1ccc(CN2C[C@H](O)COC[C@H]3O[C@H](CC(=O)NCc4ccncn4)CC[C@@H]32)cc1,/,-1[16.7 µM],/,-1,/
Cc1ccc(F)c(CNC(=O)C2(C)CCCN2C(=O)C(C)C)c1F (centres undefined),/,-3,36*,-5,-3
COc1ccc2c(c1)Cc1sc(NC(=O)c3ccccc3)nc1-2,33,3,51*,/,-70
C[C@H](CO)N1C[C@H](C)[C@@H](CN(C)Cc2ccccc2)OCCCC[C@H](C)Oc2ccc(NC(=O)Nc3ccc(C(F)(F)F)cc3)cc2C1=O,/,-18[16.7 µM],/,-14,9[16.7 µM]
COCCCNC(=O)[C@@]1(Cc2ccccc2N=[N+]=[N-])N=C(c2ccc(OCCCO)cc2)O[C@H]1c1ccccc1N=[N+]=[N-],/,/,/,/,0[16.7 µM]
C[C@@H]1CN([C@@H](C)CO)C(=O)c2c(c3ccccc3n2C)-c2ccccc2CO[C@@H]1CN(C)C(=O)Nc1ccc2c(c1)OCO2,/,/,/,50*,-14[16.7 µM]
COc1ccccc1CC1(C)C(=O)Nc2ccc(S(=O)(=O)NC3CCCCC3)cc21 (centres undefined),/,41,-1,-1,56*
C[C@H](CO)N1C[C@H](C)[C@H](CN(C)C(=O)Nc2cccc3ccccc23)Oc2ccc(NS(=O)(=O)c3cccs3)cc2CC1=O,/,4[16.7 µM],/,1,-7[16.7 µM]
CC(C)C#Cc1cnc2c(c1)C(=O)N([C@H](C)CO)C[C@@H](C)[C@H](CN(C)S(=O)(=O)c1cn(C)cn1)O2,/,-7[16.7 µM],/,-4,-8[16.7 µM]
Cc1ccc(N(C)S(=O)(=O)c2c[nH]c3ccc([N+](=O)[O-])cc23)cc1,12,110*,2,-12,3
CC(C)CC#Cc1ccc2c(c1)O[C@@H](CN(C)S(=O)(=O)c1cccc(F)c1)[C@@H](C)CN([C@@H](C)CO)S2(=O)=O,/,-12[16.7 µM],/,5,77*[16.7 µM]
O=C(NC(=S)Nc1cccc(NC(=S)NC(=O)c2ccccc2)c1)c1ccccc1,1,/,-3,66*,i
O=c1[nH]c(CSc2ccccn2)nc2ccccc12,59,/,31*,/,-29
C/C=C/c1ccc([C@H]2[C@H]3CN(S(=O)(=O)c4cccs4)CCCCN3[C@H]2CO)cc1,/,-12[16.7 µM],/,/,/
CCN(CC)c1ccc2cc(C(=O)Nc3ccccn3)c(=O)oc2c1,10,6,27,49*,i
COC(=O)c1sc2nc(CSc3nc4ccc(C)cc4[nH]3)[nH]c(=O)c2c1C,1,-1,-3,-4,/
COc1cccc(CNC(=O)C(Cc2ccccc2)n2cccc2)c1 (centres undefined),13,/,44*,/,-13
CO[C@H]1CN(C)C(=O)c2cc(NC(=O)Nc3cc(F)ccc3F)ccc2OC[C@H](C)NC[C@@H]1C,/,/,/,-2,5[16.7 µM]
CCCC(=O)Nc1ccc2c(c1)C(=O)N(C)[C@H]1CC[C@H](CC(=O)Nc3ccccc3)O[C@H]1CO2,/,12[16.7 µM],/,5,-3[16.7 µM]
O=C(Nc1nc2c(F)c(F)c(F)cc2s1)c1ccco1,?,-4,25,53*,-36
SMILES,MITF act,miR-122 sensor,Wnt bcat act,esBAF inh,HIV Env fusion
Nc1c(C(=O)c2ccccc2)oc2ccc(Br)cc12,62,6,11,72*,i
O=C(C1=C[C@@H](C2CC2)C[C@@H](OCc2ccc(CO)cc2)O1)N1CCCC1,/,/,/,/,-16[16.7 µM]
Cc1noc(C)c1S(=O)(=O)Nc1cccc2c1O[C@@H](CN(C)C(=O)NC1CCCCC1)[C@@H](C)CN([C@@H](C)CO)C2=O,/,2[16.7 µM],/,-1,/
COCC(=O)N1[C@H](CO)[C@H](c2ccccc2)[C@@H]1CNC(=O)c1ccccn1,/,108*[16.7 µM],/,-1,/
N/C(=N\OC(=O)COc1ccccc1Cl)c1ccccn1,20,/,/,/,-41
CC(OC(=O)c1snc(C(=O)NC2CCCCC2)c1N)C(=O)NC(C)(C)C (centres undefined),-1,2,-5,0,?
O=C1/C(=C/c2ccco2)CCc2ccccc21,22,0,24,/,/
Cc1ccc(OCc2cc(C(=O)N3CCC(c4ccccc4Cl)C3)no2)cc1C (centres undefined),50,-9,29,57*,-22
COc1ccccc1-c1ccc2c(c1)O[C@@H](CN(C)CC1CC1)[C@H](C)CN([C@@H](C)CO)S2(=O)=O,/,3[16.7 µM],/,/,6[16.7 µM]
Clc1ncccc1-c1nnn(-c2ccccc2)n1,99*,12,34*,4,/
Cc1ccc2[nH]c(-c3cccc(N)c3)cc2c1,70,0,82*,39,-275
COCCNC(=O)C(=O)Nc1ccc(Br)cc1,27,-9,/,49*,/
Cc1ccc(C(=O)Nc2nnc(-c3ccco3)o2)cc1,20,7,7,/,-6
CCCCCC(=O)N/N=C/c1ccc(N(C)C)cc1,60,0,12,51*,-8
N/C(=N\OC(=O)COc1ccc(Br)cc1)c1ccncc1,16,-3,-2,6,-38
Cc1nnc(-c2ccccc2)o1,-4,9,3,5,2
c1nc(C2CCCCC2)cc2cc3c(cc12)OCO3,65,-7,5,51*,-106
O=C(C[C@@H]1C=C[C@@H](NS(=O)(=O)c2ccc(F)cc2)[C@H](CO)O1)NC1CCC1,/,/,/,-4,-7[16.7 µM]
CC(C)c1ccc(/C=C2\SC(=S)N(CCC(=O)N3CCCCC3CCO)C2=O)cc1 (centres undefined),-77,-2,2,-70,56*
O=C(Nc1ncnc2c1C(c1ccccc1)c1c(ccc3ccccc13)O2)c1ccccc1 (centres undefined),-8,/,-4,-28,1
CSc1ccc(CNc2ccc(Cl)cc2)cc1,101*,-1,-1,38,/
